Measured values reported in PubChem BioAssay AID1159580 (chemical genetic matrix, 2015).
Several values for one entry are separate records, joined by “and”; a condition that tells them apart may be missing. Equal entries are not always repeated. The campaign covered roughly 5,500 compounds. About 2,000 (36%) were called active. About 18% were inconclusive and are not listed. Cut-off read from the data, not from the text of the source: active = normalized growth mostly below about 0.91 (no sharp cut-off); inconclusive = no clear call, values can overlap the other calls; inactive = mostly above about 0.92. Some of the results follow.

Test: chemical genetic growth profiling, strain panel (AID 1159580);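 note: tested at 20 µM; growth read once vehicle control cultures reached saturation at 30 °C; 1 = growth at the plate median or of vehicle wells; lower values mean less growth of the strain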
Conditions: growth OD

Measured: normalized growth

Cc1ccccc1C(OCCN(C)C)c1ccccc1 (stereo not given)
inactive: S. cerevisiae deletion strains, locus YJR075W, strain HOC1, stronger effect = lower value 0.986 and 0.988 | S. cerevisiae deletion strains, locus YKL009W, strain mrt4, stronger effect = lower value 0.999 | S. cerevisiae deletion strains, locus YKL068W, stronger effect = lower value 0.996 | S. cerevisiae deletion strains, locus YKL085W, strain MDH1 (second series), stronger effect = lower value 1 | S. cerevisiae deletion strains, locus YKL085W, strain MDH1, stronger effect = lower value 1 | S. cerevisiae deletion strains, locus YKL160W, strain elf1, stronger effect = lower value 1.01 | S. cerevisiae deletion strains, locus YKL190W, strain CNB1, stronger effect = lower value 0.996 | S. cerevisiae deletion strains, locus YKR001C, strain vps1, stronger effect = lower value 1.03 | S. cerevisiae deletion strains, locus YKR026C, strain gcn3, stronger effect = lower value 1.01 | S. cerevisiae deletion strains, locus YKR091W, strain srl3, stronger effect = lower value 1.01 | S. cerevisiae deletion strains, locus YLL001W, strain dnm1, stronger effect = lower value 1 | S. cerevisiae deletion strains, locus YLL026W, stronger effect = lower value 1.01 | S. cerevisiae deletion strains, locus YLL041C, strain sdh2, stronger effect = lower value 0.998 | S. cerevisiae deletion strains, locus YLR027C, strain aat2, stronger effect = lower value 0.994 | S. cerevisiae deletion strains, locus YLR039C, strain RIC1, stronger effect = lower value 1.14 | S. cerevisiae deletion strains, locus YLR058C, strain SHM2, stronger effect = lower value 0.996 | S. cerevisiae deletion strains, locus YLR102C, strain apc9, stronger effect = lower value 1 | S. cerevisiae deletion strains, locus YLR113W, strain HOG1, stronger effect = lower value 0.956 | S. cerevisiae deletion strains, locus YLR221C, strain rsa3, stronger effect = lower value 1.01 | S. cerevisiae deletion strains, locus YLR258W, strain gsy2, stronger effect = lower value 1 | S. cerevisiae deletion strains, locus YLR262C, strain YPT6 (second series), stronger effect = lower value 1.05 | S. cerevisiae deletion strains, locus YLR262C, strain YPT6, stronger effect = lower value 1.13 | S. cerevisiae deletion strains, locus YLR268W, strain sec22, stronger effect = lower value 1.05 | S. cerevisiae deletion strains, locus YLR320W, strain mms22, stronger effect = lower value 1.02 | S. cerevisiae deletion strains, locus YLR330W, strain CHS5, stronger effect = lower value 1.01 | S. cerevisiae deletion strains, locus YLR342W, strain FKS1 (second series), stronger effect = lower value 1 | S. cerevisiae deletion strains, locus YLR342W, strain FKS1, stronger effect = lower value 1.03 | S. cerevisiae deletion strains, locus YLR357W, strain rsc2, stronger effect = lower value 1.01 | S. cerevisiae deletion strains, locus YLR370C, strain arc18, stronger effect = lower value 1 | S. cerevisiae deletion strains, locus YLR371W, strain rom2, stronger effect = lower value 1.01 | S. cerevisiae deletion strains, locus YLR384C, strain iki3, stronger effect = lower value 1.01 | S. cerevisiae deletion strains, locus YLR418C, strain cdc73, stronger effect = lower value 0.94 | S. cerevisiae deletion strains, locus YML016C, strain PPZ1, stronger effect = lower value 1 | S. cerevisiae deletion strains, locus YML032C, strain rad52, stronger effect = lower value 1.01 | S. cerevisiae deletion strains, locus YML120C, strain ndi1, stronger effect = lower value 1.01 | S. cerevisiae deletion strains, locus YML124C, strain tub3, stronger effect = lower value 1 | S. cerevisiae deletion strains, locus YMR058W, strain fet3, stronger effect = lower value 0.977 | S. cerevisiae deletion strains, locus YMR078C, strain ctf18, stronger effect = lower value 1.01 | S. cerevisiae deletion strains, locus YMR125W, strain sto1, stronger effect = lower value 1.01 | S. cerevisiae deletion strains, locus YMR129W, stronger effect = lower value 1.01 | S. cerevisiae deletion strains, locus YMR205C, strain PFK2, stronger effect = lower value 1.02 | S. cerevisiae deletion strains, locus YMR223W, strain ubp8, stronger effect = lower value 0.997 | S. cerevisiae deletion strains, locus YMR231W, strain pep5, stronger effect = lower value 0.998 | S. cerevisiae deletion strains, locus YMR263W, strain SAP30, stronger effect = lower value 0.985 | S. cerevisiae deletion strains, locus YMR307W, strain GAS1, stronger effect = lower value 1.01 | S. cerevisiae deletion strains, locus YNL067W, strain RPL9B, stronger effect = lower value 0.994 | S. cerevisiae deletion strains, locus YNL071W, strain lat1, stronger effect = lower value 1 | S. cerevisiae deletion strains, locus YNL128W, strain TEP1, stronger effect = lower value 1 | S. cerevisiae deletion strains, locus YNL153C, strain GIM3, stronger effect = lower value 1.01 | S. cerevisiae deletion strains, locus YNL175C, strain NOP13, stronger effect = lower value 1 | S. cerevisiae deletion strains, locus YNL183C, strain NPR1, stronger effect = lower value 0.945 | S. cerevisiae deletion strains, locus YNL197C, strain WHI3, stronger effect = lower value 1 | S. cerevisiae deletion strains, locus YNL209W, strain ssb2, stronger effect = lower value 1 | S. cerevisiae deletion strains, locus YNL224C, strain SQS1, stronger effect = lower value 0.994 | S. cerevisiae deletion strains, locus YNL233W, strain BNI4, stronger effect = lower value 1.01 | S. cerevisiae deletion strains, locus YNL248C, strain rpa49, stronger effect = lower value 1.01 | S. cerevisiae deletion strains, locus YNL250W, strain rad50, stronger effect = lower value 0.989 | S. cerevisiae deletion strains, locus YNL271C, strain bni1, stronger effect = lower value 1.01 | S. cerevisiae deletion strains, locus YNL298W, strain CLA4, stronger effect = lower value 1.03 | S. cerevisiae deletion strains, locus YNL307C, strain MCK1, stronger effect = lower value 1.02 | S. cerevisiae deletion strains, locus YNL322C, strain KRE1 (second series), stronger effect = lower value 1.03 | S. cerevisiae deletion strains, locus YNL322C, strain KRE1, stronger effect = lower value 0.997 and 0.999 | S. cerevisiae deletion strains, locus YNR049C, strain mso1, stronger effect = lower value 1.02 | S. cerevisiae deletion strains, locus YNR052C, strain pop2, stronger effect = lower value 1.01 | S. cerevisiae deletion strains, locus YOL006C, strain TOP1, stronger effect = lower value 0.986 | S. cerevisiae deletion strains, locus YOL012C, strain htz1 0.949 | S. cerevisiae deletion strains, locus YOL147C, strain pex11, stronger effect = lower value 1.01 | S. cerevisiae deletion strains, locus YOR001W, strain rrp6, stronger effect = lower value 0.994 | S. cerevisiae deletion strains, locus YOR061W, strain CKA2, stronger effect = lower value 1 | S. cerevisiae deletion strains, locus YOR069W, strain VPS5, stronger effect = lower value 1 | S. cerevisiae deletion strains, locus YOR070C, strain gyp1, stronger effect = lower value 0.996 | S. cerevisiae deletion strains, locus YOR080W, strain dia2, stronger effect = lower value 0.996 | S. cerevisiae deletion strains, locus YOR083W, strain WHI5 (second series), stronger effect = lower value 1 | S. cerevisiae deletion strains, locus YOR083W, strain WHI5, stronger effect = lower value 1.02 | S. cerevisiae deletion strains, locus YOR106W, strain vam3, stronger effect = lower value 1.03 | S. cerevisiae deletion strains, locus YOR136W, strain idh2, stronger effect = lower value 0.988 | S. cerevisiae deletion strains, locus YOR144C, strain elg1, stronger effect = lower value 1 | S. cerevisiae deletion strains, locus YOR184W, strain ser1, stronger effect = lower value 1.03 | S. cerevisiae deletion strains, locus YOR231W, strain MKK1, stronger effect = lower value 0.961 | S. cerevisiae deletion strains, locus YOR265W, strain rbl2, stronger effect = lower value 0.994 | S. cerevisiae deletion strains, locus YOR270C, strain vph1, stronger effect = lower value 0.972 | S. cerevisiae deletion strains, locus YOR290C, strain snf2, stronger effect = lower value 1.03 | S. cerevisiae deletion strains, locus YOR316C, strain cot1, stronger effect = lower value 1 | S. cerevisiae deletion strains, locus YPL051W, strain arl3, stronger effect = lower value 0.994 | S. cerevisiae deletion strains, locus YPL078C, strain atp4, stronger effect = lower value 1 | S. cerevisiae deletion strains, locus YPL106C, strain sse1, stronger effect = lower value 1.02 | S. cerevisiae deletion strains, locus YPL240C, strain hsp82, stronger effect = lower value 0.982 | S. cerevisiae deletion strains, locus YPL241C, strain CIN2, stronger effect = lower value 1 and 0.994 | S. cerevisiae deletion strains, locus YPL256C, strain CLN2, stronger effect = lower value 0.933 | S. cerevisiae deletion strains, locus YPR119W, strain clb2, stronger effect = lower value 1 | S. cerevisiae deletion strains, locus YPR141C, strain kar3, stronger effect = lower value 0.994 | S. cerevisiae deletion strains, locus YPR163C, strain tif3, stronger effect = lower value 1.01 | S. cerevisiae deletion strains, locus YPR167C, strain met16, stronger effect = lower value 1 | S. cerevisiae deletion strains, strain wtn01, stronger effect = lower value 1.02 | S. cerevisiae strains, strain wild type, stronger effect = lower value 0.989
